Test [1] is described as follows: TOX21_p53_BLA_p2_viability: Viability Assessment in the Tox21 HCT-116 p53 Agonism Beta-lactamase Assay, Phase 2 (AID 2283591).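 Note: compound exposure lasted 16 h at 37 °C; actives lower the ATP signal meaning cytotoxicity.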 Put shortly: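 Cytotoxicity readout: CellTiter-Glo ATP luminescence, 30 min at room temperature, after the beta-lactamase read. Cells were HCT116 exposed 16 h at 37C to compounds pin-transferred at 217-fold dilution from DMSO stocks.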
A short description of test [2]: TOX21_p53_BLA_p3_viability: Viability Assessment in the Tox21 HCT-116 p53 Agonism Beta-lactamase Assay, Phase 3 (AID 2283593).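 Note: cells exposed to compound for 16 h before reading.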 The procedure, abridged: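 Cellular ATP was quantified by CellTiter-Glo luminescence, read after 30 min at room temperature. Beforehand, HCT116 cells (4000/well) received compound 5 h post-seeding, 217-fold diluted from DMSO, then incubated 16 h at 37C.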

Test [3] has as its target Cellular tumor antigen p53 (Homo sapiens) (UniProt P04637). As to the kind of experiment: TOX21_p53_BLA_p3_ratio: Tox21 HCT-116 p53 Agonism Beta-lactamase Assay, Ratio, Phase 3 (AID 2283596). Put shortly:
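Cells were seeded at 4000/well, rested 5 h at 37C, then dosed with DMSO compound solutions (217-fold dilution) for 16 h. CCF4-AM substrate was loaded for 2 h at room temperature, and the 460/530 nm emission ratio was fitted for gain of signal versus DMSO.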

Test [4] is described as follows: TOX21_p53_BLA_p4_viability: Viability Assessment in the Tox21 HCT-116 p53 Agonism Beta-lactamase Assay, Phase 4 (AID 2283597).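 Note: hits lower the luminescence signal meaning cytotoxicity.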 The procedure, abridged: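 Readout: ATP luminescence (CellTiter-Glo), measured 30 min after reagent addition at RT. The reagent followed a 2 h CCF4-AM incubation, and the cells had been exposed to compound for 16 h at 37C.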
Test [5] addresses Cellular tumor antigen p53 (Homo sapiens) (UniProt P04637). As to the kind of experiment: TOX21_p53_BLA_p5_ratio: Tox21 HCT-116 p53 Agonism Beta-lactamase Assay, Ratio, Phase 5 (AID 2283599). Put shortly:
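Beta-lactamase reporter ratio (blue 460 nm over green 530 nm, 405 nm excitation) after 2 h CCF4-AM loading, in HCT-116 cells exposed 16 h at 37 C to compounds pinned at 217-fold dilution. Increases relative to DMSO baseline scored.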

Test [6] has the same target. As to the kind of experiment: TOX21_p53_BLA_p4_ratio: Tox21 HCT-116 p53 Agonism Beta-lactamase Assay, Ratio, Phase 4 (AID 2283601). The procedure, abridged:
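Signal is the blue/green (460nm/530nm) ratio of cleaved versus uncleaved CCF4-AM substrate, read after 2 h substrate loading. Cells were HCT116 carrying the p53-responsive beta-lactamase reporter, dosed 16 h at 37C, 5% CO2; CellTiter-Glo measured in parallel.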

Another test addresses PGR (gene 5241) (UniProt P06401). As to the kind of experiment: TOX21_PR_BLA_Followup_Antagonist_ratio: Tox21 HEK293 Progesterone Receptor (PR) Antagonism Beta-lactamase Follow-Up Assay, Ratio (AID 2283934).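 Note: PR-UAS-bla HEK293T cells stimulated with 1 nM R5020 agonist for 16 hr.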 Put shortly: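 Measured in PR-UAS-bla HEK293T cells co-treated with compound and 1 nM promegestone for 16 hr; beta-lactamase ratio read after 2 h FRET substrate loading, with parallel CellTiter-Glo cytotoxicity.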

The nature of test [7]: TOX21_PR_BLA_Followup_Agonist_viability: Viability Assessment in the Tox21 HEK293 Progesterone Receptor (PR) Agonism Beta-lactamase Follow-Up Assay (AID 2283935).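 Note: signal loss means lower viability so actives are cytotoxic.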 Put shortly:
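Viability is read as CellTiter-Glo luminescence, where loss of signal indicates cytotoxicity. The cells are PR-UAS-bla HEK293T given compounds for 16 hr at 37C and 5% CO2, in the same wells used for the bla readout.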

Test [8] in a line: TOX21_PR_BLA_Followup_Antagonist_viability: Viability Assessment in the Tox21 HEK293 Progesterone Receptor (PR) Antagonism Beta-lactamase Follow-Up Assay (AID 2283936).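 Note: cells exposed to compound with R5020 agonist for 16 h; hits lower the luminescence signal meaning cytotoxicity.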 The procedure, abridged: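 PR-UAS-bla HEK293T cells in medium with 2% charcoal-stripped FBS were treated with compounds plus R5020 for 16 hr at 37C. After the beta-lactamase read, CellTiter-Glo was added to the same wells and luminescence read after 30 min at room temperature.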

Test [9] is described as follows: TOX21_PR_LUC_Followup_Agonist_viability: Viability Assessment in the Tox21 HEK293 Progesterone Receptor (PR) Agonism Luciferase Follow-Up Assay (AID 2283941).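 Note: loss of signal means cytotoxicity so actives lower viability.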 Put shortly: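 Seeding: HEK293-PR-A-luc, 3,000 cells/well, 5 h at 37C. Treatment: compound in DMSO, 16 h, 37C. Read: CellTiter-Glo ATP luminescence, signal loss taken as lower viability.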
Test [10] can be described thus: CEETOX_H295R_MTT_cell_viability: Viability Assessment in the CeeTox HT-H295R MTT Assay (AID 2283718; active = hit-call score of the fitted dose curve at least 0.9, where 1 is the maximum; inactive = score below 0.9). The procedure, abridged:
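MTT reduction (0.5 mg/ml, 4 h at 37 C; absorbance at 570 and 650 nm) gave viability as background-corrected percent change versus controls. H295R cells had 48 h forskolin (10 uM) prestimulation, then 48 h chemical exposure at 0.1% DMSO.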

A short description of test [11]: CEETOX_H295R_11DCORT_noMTC: CeeTox H295R High-throughput Steroidogenesis Assay for 11-Deoxycortisol (11DCORT), maximum tolerated concentration (MTC) filtered results only (AID 2283911; active = hit-call score of the fitted dose curve at least 0.9, where 1 is the maximum; inactive = score below 0.9). The settings on record: actives raise or lower the signal. Put shortly: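 Steroidogenesis was stimulated in H295R cells with 10 uM forskolin for 48 h before a 48 h chemical exposure. Secreted 11-deoxycortisol was measured by tandem mass spectrometry and fitted bidirectionally against DMSO controls.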

Test [12] can be described thus: CEETOX_H295R_OHPREG_noMTC: CeeTox H295R High-throughput Steroidogenesis Assay for OH-Pregnenolone (OHPREG), maximum tolerated concentration (MTC) filtered results only (AID 2283912; active = hit-call score of the fitted dose curve at least 0.9, where 1 is the maximum; inactive = score below 0.9). The settings on record: actives raise or lower the signal. The procedure, abridged:
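Medium 17alpha-hydroxypregnenolone quantified by reverse-phase HPLC-MS/MS after 48 h chemical exposure of forskolin-prestimulated (10 uM, 48 h) H295R, 0.1% DMSO final. Fitting bidirectional relative to DMSO; no maximum-tolerated-concentration filtering applied.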

Test [13] is described as follows: CEETOX_H295R_OHPROG_noMTC: CeeTox H295R High-throughput Steroidogenesis Assay for OH-Progesterone (OHPROG), maximum tolerated concentration (MTC) filtered results only (AID 2283914; active = hit-call score of the fitted dose curve at least 0.9, where 1 is the maximum; inactive = score below 0.9). The settings on record: actives raise or lower the signal. The procedure, abridged:
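After 48 h forskolin (10 uM) prestimulation, H295R adrenal cells received test chemical in 0.1% DMSO for 48 h. Medium 17alpha-hydroxyprogesterone was MTBE-extracted and measured by HPLC-MS/MS; gain or loss relative to DMSO, no MTT-based MTC filtering.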

Test [14] in a line: CEETOX_H295R_CORTISOL_noMTC: CeeTox H295R High-throughput Steroidogenesis Assay for Cortisol, maximum tolerated concentration (MTC) filtered results only (AID 2283916; active = hit-call score of the fitted dose curve at least 0.9, where 1 is the maximum; inactive = score below 0.9). To be noted: actives raise or lower the signal. Put shortly: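 Cortisol secretion measured by LC-MS/MS after 48 h chemical treatment (final 0.1% DMSO) of forskolin-primed (10 uM, 48 h) H295R cells; gain or loss fitted relative to DMSO, without maximum-tolerated-concentration filtering.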

Test [15] can be described thus: CEETOX_H295R_CORTIC_noMTC: CeeTox H295R High-throughput Steroidogenesis Assay for Corticosterone (CORTIC), maximum tolerated concentration (MTC) filtered results only (AID 2283917; active = hit-call score of the fitted dose curve at least 0.9, where 1 is the maximum; inactive = score below 0.9). To be noted: actives raise or lower the signal. The procedure, abridged: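 Human adrenal H295R cells were prestimulated 48 h with 10 uM forskolin, then exposed 48 h to chemical in 0.1% DMSO. Medium corticosterone was MTBE-extracted and quantified by HPLC-MS/MS; bidirectional fits versus DMSO, concentrations not MTC-filtered.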

The nature of test [16]: CEETOX_H295R_DOC_noMTC: CeeTox H295R High-throughput Steroidogenesis Assay for DOC, maximum tolerated concentration (MTC) filtered results only (AID 2283918; active = hit-call score of the fitted dose curve at least 0.9, where 1 is the maximum; inactive = score below 0.9). The settings on record: actives raise or lower the signal. The procedure, abridged: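 11-Deoxycorticosterone secreted by human adrenal H295R cells quantified by HPLC-MS/MS after 48 h chemical exposure (0.1% DMSO), following 48 h 10 uM forskolin prestimulation. Concentrations not filtered by MTT-derived MTC; bidirectional fitting.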

Test [17] can be described thus: CEETOX_H295R_PROG_noMTC: CeeTox H295R High-throughput Steroidogenesis Assay for Progesterone (PROG), maximum tolerated concentration (MTC) filtered results only (AID 2283920; active = hit-call score of the fitted dose curve at least 0.9, where 1 is the maximum; inactive = score below 0.9). To be noted: actives raise or lower the signal. Put shortly:
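Progesterone secreted into medium was measured by HPLC-MS/MS after MTBE extraction, following 48 h chemical exposure (0.1% DMSO) of forskolin-prestimulated (10 uM, 48 h) H295R adrenal cells. Gain or loss fitted against DMSO; no MTC filtering.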

Test [18] in a line: CCTE_Harrill_HTTr_Viability_MCF7: CCTE's 6-hour Cell Viability Assessment for the High-Throughput Transcriptomics (HTTr) Platform, in MCF-7 cells cultured in DMEM + 10% fetal bovine serum, Harrill Lab (AID 2284010; active = hit-call score of the fitted dose curve at least 0.9, where 1 is the maximum; inactive = score below 0.9). The procedure, abridged:
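Eight-point concentration series, six-hour exposure. Propidium iodide exclusion imaged to assess membrane integrity as a cytotoxicity readout; bidirectional fitting was done with DMSO as negative control and activity baseline.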

Test [19] is described as follows: CCTE_Harrill_HTTr_Apoptosis_MCF7: CCTE's 6-hour Apoptosis Assessment for the High-Throughput Transcriptomics (HTTr) Platform, in MCF-7 cells cultured in DMEM + 10% fetal bovine serum, Harrill Lab (AID 2284011; active = hit-call score of the fitted dose curve at least 0.9, where 1 is the maximum; inactive = score below 0.9). The procedure, abridged:
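MCF-7 (DMEM + 10% FBS), 384-well; 8-pt dilution series, 6 h chemical exposure; caspase-3/7 activation via CellEvent Caspase 3/7 Green, HCI; bidirectional fit vs DMSO.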

A short description of test [20]: TOX21_p53_BLA_p5_viability: Viability Assessment in the Tox21 HCT-116 p53 Agonism Beta-lactamase Assay, Phase 5 (AID 2283600). The procedure, abridged:
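Workflow: seed 4000 cells per well, wait 5 h, add compounds (DMSO, 217-fold dilution), incubate 16 h, load CCF4-AM 2 h, add CellTiter-Glo, read luminescence after 30 min.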

Inconclusive results are not listed. Activity calls are given as the source filed them. Rule for the calls, unless noted: active = hit-call score of the fitted dose curve at least 0.9, where 1 is the maximum; inconclusive = response in the unintended direction; inactive = score below 0.9.

Sequence of Cellular tumor antigen p53 (Homo sapiens) (P04637 whole entry, looked up): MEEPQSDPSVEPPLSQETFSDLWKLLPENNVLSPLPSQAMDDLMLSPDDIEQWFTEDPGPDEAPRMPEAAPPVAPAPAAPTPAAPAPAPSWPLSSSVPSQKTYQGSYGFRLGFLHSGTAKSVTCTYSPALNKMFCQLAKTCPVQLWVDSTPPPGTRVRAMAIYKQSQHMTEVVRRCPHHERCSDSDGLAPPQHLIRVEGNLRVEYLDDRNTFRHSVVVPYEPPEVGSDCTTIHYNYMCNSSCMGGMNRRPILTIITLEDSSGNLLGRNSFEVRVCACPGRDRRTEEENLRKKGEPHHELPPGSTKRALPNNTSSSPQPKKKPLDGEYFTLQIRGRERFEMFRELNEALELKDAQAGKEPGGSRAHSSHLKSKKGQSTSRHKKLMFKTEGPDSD
Sequence of PGR (gene 5241) (P06401 whole entry, looked up): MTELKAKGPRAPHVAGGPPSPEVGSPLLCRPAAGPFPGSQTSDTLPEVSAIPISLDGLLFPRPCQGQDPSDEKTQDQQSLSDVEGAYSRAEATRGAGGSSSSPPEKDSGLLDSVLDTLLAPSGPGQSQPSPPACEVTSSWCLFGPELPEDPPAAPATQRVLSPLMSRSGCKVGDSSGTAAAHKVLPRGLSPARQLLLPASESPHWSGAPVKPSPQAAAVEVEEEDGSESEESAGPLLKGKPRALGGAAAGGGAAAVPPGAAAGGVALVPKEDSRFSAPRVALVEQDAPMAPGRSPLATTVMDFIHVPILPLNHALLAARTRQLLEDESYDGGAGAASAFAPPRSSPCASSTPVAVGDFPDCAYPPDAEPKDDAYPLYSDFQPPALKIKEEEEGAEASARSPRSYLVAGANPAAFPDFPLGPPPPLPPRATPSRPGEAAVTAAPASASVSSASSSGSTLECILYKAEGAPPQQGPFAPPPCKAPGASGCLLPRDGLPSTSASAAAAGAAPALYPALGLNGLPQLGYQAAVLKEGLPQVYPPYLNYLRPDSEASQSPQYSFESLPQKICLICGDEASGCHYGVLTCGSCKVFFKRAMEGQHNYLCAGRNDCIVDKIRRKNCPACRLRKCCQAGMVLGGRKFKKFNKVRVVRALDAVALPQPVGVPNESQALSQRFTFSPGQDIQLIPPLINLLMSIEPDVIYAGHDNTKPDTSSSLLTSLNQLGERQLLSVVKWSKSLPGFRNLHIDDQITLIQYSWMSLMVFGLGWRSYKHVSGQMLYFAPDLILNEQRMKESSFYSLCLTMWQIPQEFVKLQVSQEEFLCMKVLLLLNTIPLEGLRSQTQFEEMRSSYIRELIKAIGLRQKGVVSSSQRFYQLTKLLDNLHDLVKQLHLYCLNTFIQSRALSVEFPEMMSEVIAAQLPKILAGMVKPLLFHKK

As to `O=C(O)CCCC/C=C(\c1ccccc1)c1cccnc1`, the call in test [1], in test [2], in test [3], in test [4], in test [5] and in test [6] was inactive.
Take `COCCOC(=O)C1=C(C)NC(C)=C(C(=O)OC(C)C)C1c1cccc([N+](=O)[O-])c1` (stereo unspecified): the result in test [1], in test [2], in [3], in test [4], in [5] and in [7] was inactive. For the same molecule, the call in test [8] and in [9] was inactive. In addition, the AC50 in the test with PGR (gene 5241) is 23 µM (active).
Regarding `CC(C)(C(=O)c1cccnc1)c1cccnc1`, the molecule was classed as inactive in [1], in test [2], in [3], in test [4], in test [5] and in test [6]. Besides, the call in [10], in [16], in [17], in [18] and in test [19] was inactive. Also, the concentration at half-maximal activity (AC50) in test [11] is 35.3 µM (active); in [12] it was 36.9 µM (active); in [13], 29.1 µM (active); in [14] it was 1.56 µM (active); in [15] it was 130 nM (active).
Regarding `CCOC(=O)Cn1c(=O)sc2cccc(Cl)c21`, the result in test [1], in test [2], in [3], in [5], in test [20] and in test [6] was inactive.
As to `O=P(O)(O)CP(=O)(O)O`, the molecule was classed as inactive in test [1], in test [2], in [3], in [4], in test [20] and in test [6].
In the case of `CCN(CC)C(=O)N1CCN(C)CC1`, the molecule was classed as inactive in test [1], in test [2], in [3], in [4] and in test [6].
`CCCCCCCCC(=O)Cl`: the molecule was classed as inactive in test [1], in [2], in test [3], in [5] and in test [20].
On to `COc1cc(OC)cc(OC)c1`, for which the call in test [1], in test [2], in [3], in test [5] and in test [20] was inactive.
As for `COc1ccc(CCN(C)CCCC(C#N)(c2cc(OC)c(OC)c(OC)c2)C(C)C)cc1OC` (stereo unspecified), the molecule was called inactive in [1], in [2], in [3], in test [4], in test [20] and in [6].
As to `CCN(CC)CCOc1ccc(C(O)(Cc2ccc(Cl)cc2)c2ccc(C)cc2)cc1` (stereo unspecified), the AC50 in test [1] is 35.9 µM (active); in test [2] it was 23 µM (active); in test [4], 30.7 µM (active); in test [6], 43 µM (active). In addition, the result in test [3] and in test [5] was inactive.
With `Cc1cccc(C)c1NC(=O)CN1CCN(CCCC(c2ccc(F)cc2)c2ccc(F)cc2)CC1`, the call in test [1], in test [2], in test [3], in test [4] and in test [6] was inactive.
Take `CCC(=O)OCC(=O)[C@@]1(OC(=O)CC)[C@H](C)C[C@H]2[C@@H]3CCC4=CC(=O)C=C[C@]4(C)[C@@]3(F)[C@@H](O)C[C@@]21C`: the molecule was classed as inactive in [1], in [2], in test [3], in test [4] and in [20].
For the molecule `CCCCCCCCCCCBr`, the molecule was called inactive in test [1], in test [2], in [3], in [4], in [5] and in test [6].

The values are drawn from PubChem BioAssay (EPA / NIEHS).
